Bioassay records as filed in PubChem BioAssay.
CaV13 FRET inh – Primary screen for inhibitors of IQ motif and Ca2+-dependent inactivation inhibitor domain binding in CACNA1D, Förster resonance energy transfer in living cells, …; AID 743397; inhibition, % at 12.3 µM; HEK cells, CFP/YFP FRET ICDI-IQ, plate reader, 10 min; percent FRET-ratio fall versus neutral wells; 340,000 tested, 0.098% active;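 active = mean replicate inhibition of at least 30% and at least 1% of replicates passing that level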
PGC1a acetyl inh – PGC1a acetylation modulation, inhibitor mode; U2OS PGC1a acetylation, AlphaScreen anti-acetyl-lysine; with virally co-expressed GCN5 acetyltransferase; inhibition, % at 15.6 µM; 350,000 tested, 0.17% active;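 active = every replicate shows inhibition of at least 40%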
DENV2 CPE rescue – inhibitors of DENV2 cytopathic effect; DENV2-infected cells, cytopathic effect rescue, plate reader; AID 651640; CPE inhibition, % at 9.99 µM; 350,000 tested, 1.7% active; in the data active = CPE inhibition above about 20%, passing the limit was not always enough; tested in BHK-21 cells
INS-1E GSIS act – primary screen for activators of insulin secretion dependent on glucose, INS-1E cells, GLuc reporter luminescence; INS-1E GLuc reporter insulin secretion, 2-3 h; activation, % at 16.6 µM; 370,000 tested, 0.61% active; AID 743287;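 active = lowest replicate activation of at least 40%, so every replicate reaches that level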
rRNA inh HTS – inhibitors of bacterial rRNA selective over humanized ribosomes; E. coli WT GFP vs humanized-ribosome RFP mutants, fluorescence, 24 h; hits give low values; DMSO median 0, no signal -100; GFP signal change (wild-type ribosome), % (no concentration beside the values); 350,000 tested, 1.6% active;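 active = significant combined selectivity score with lowered wild-type GFP, culture density cut under 30%, mutant RFP and density less affected; inactive = any of these conditions unmet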
ERAP1 inh – ERAP1 (human) enzyme inhibition; Q9NZ08; recombinant ERAP1, Leu-AMC fluorescence, 60 min; inhibition, % at 10.7 µM; 340,000 tested, 0.15% active; AID 652197;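 active = mean replicate inhibition of at least 30%, or all replicates individually reaching that 30% level; inactive = mean below 30% and not every replicate reaching it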
Target sequence (Q9NZ08 whole entry, looked up): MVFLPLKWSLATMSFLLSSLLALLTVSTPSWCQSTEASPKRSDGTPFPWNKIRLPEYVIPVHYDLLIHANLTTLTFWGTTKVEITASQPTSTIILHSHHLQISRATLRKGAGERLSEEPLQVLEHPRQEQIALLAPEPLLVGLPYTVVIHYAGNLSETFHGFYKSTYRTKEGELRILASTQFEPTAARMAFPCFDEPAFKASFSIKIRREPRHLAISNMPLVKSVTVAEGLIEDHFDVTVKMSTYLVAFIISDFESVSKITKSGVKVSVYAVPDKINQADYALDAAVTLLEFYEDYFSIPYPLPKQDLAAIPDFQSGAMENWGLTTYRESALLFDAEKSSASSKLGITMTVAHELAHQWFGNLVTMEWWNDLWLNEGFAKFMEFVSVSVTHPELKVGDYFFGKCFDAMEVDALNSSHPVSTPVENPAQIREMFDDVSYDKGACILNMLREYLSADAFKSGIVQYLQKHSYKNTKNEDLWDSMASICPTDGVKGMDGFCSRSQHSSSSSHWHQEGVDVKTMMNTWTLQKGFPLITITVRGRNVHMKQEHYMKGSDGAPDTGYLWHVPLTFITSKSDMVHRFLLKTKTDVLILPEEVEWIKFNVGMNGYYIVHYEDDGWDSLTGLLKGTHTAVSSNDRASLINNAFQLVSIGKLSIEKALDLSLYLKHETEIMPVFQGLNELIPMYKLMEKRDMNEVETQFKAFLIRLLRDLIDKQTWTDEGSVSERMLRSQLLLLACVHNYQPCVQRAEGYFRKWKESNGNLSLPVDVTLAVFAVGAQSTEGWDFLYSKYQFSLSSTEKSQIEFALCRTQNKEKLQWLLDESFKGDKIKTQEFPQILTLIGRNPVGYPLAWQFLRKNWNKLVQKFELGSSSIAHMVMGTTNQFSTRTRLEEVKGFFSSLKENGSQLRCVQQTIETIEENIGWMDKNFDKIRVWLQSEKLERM
Numbers stand for hits; – = inactive; ? = inconclusive; · = no result shown; + = active, no number; ! = repeats disagree. Compounds with a hit are over-represented: about 3.2% of the library has one in this group of screens.

SMILES | CaV13 FRET inh | PGC1a acetyl inh | DENV2 CPE rescue | INS-1E GSIS act | rRNA inh HTS | ERAP1 inh
CC(C)(C)NC(=O)C(c1cccc2ccccc12)n1c(=O)c(-c2ccccc2)nc2ccccc21 (stereo unspecified) | – | · | 27.1 | – | · | –
O=C(C[C@H]1CC[C@@H]2[C@H](COC[C@H](O)CN2Cc2ccncc2)O1)NCc1ccccc1Cl | · | – | – | – | – | –
CC(C)CC#Cc1cnc2c(c1)C(=O)N([C@@H](C)CO)C[C@H](C)[C@H](CN(C)Cc1ccc(C(=O)O)cc1)O2 | · | – | 78.1 | – | – | –
CCC(=O)N(C)C[C@@H]1Oc2ncc(-c3ccccc3F)cc2C(=O)N([C@H](C)CO)C[C@@H]1C | · | – | – | – | – | –
Cc1ccc(NC(=S)Nc2ccc3cn[nH]c3c2)c(C)c1 | – | – | – | – | -26 | –
CCCC#Cc1cnc2c(c1)C(=O)N([C@@H](C)CO)C[C@H](C)[C@H](CN(C)Cc1ccc(C(=O)O)cc1)O2 | · | – | – | – | – | –
CN(C)C(=O)C[C@@H]1CC[C@H]2[C@@H](COC[C@@H](O)CN2CC2CCCC2)O1 | · | – | – | – | – | –
NC(N)=N/N=C/c1ccc(OCc2ccccc2Cl)cc1 | – | – | – | 50.7 | – | –
CC(C)CC#Cc1cnc2c(c1)C(=O)N([C@H](C)CO)C[C@@H](C)[C@@H](CN(C)C(=O)c1ccc(F)cc1)O2 | · | – | 21.1 | – | – | –
CC1(C(=O)Nc2ccc3c(c2)OCCO3)CN(S(C)(=O)=O)CC(=O)N1CCc1ccccc1 (stereo unspecified) | – | · | – | – | – | ·
N#Cc1ccc(-c2ccc([C@H]3[C@@H](CO)N4CCCCN(C(=O)Nc5ccc(F)cc5)C[C@H]34)cc2)cc1 | · | – | – | – | – | –
CC(=O)N1[C@@H]2c3ccc(-c4ccccc4)c(=O)n3C[C@H]1[C@H](CO)[C@H]2C(=O)Nc1ccccc1 | · | · | 48 | – | – | –
CCCCCCn1c(SCC(C)C)nc2c1c(=O)[nH]c(=O)n2C | · | – | · | 71 | · | ·
CCNC(=O)Nc1ccc2c(c1)C(=O)N(C)[C@@H]1CC[C@H](CC(=O)N[C@@H](C)c3ccccc3)O[C@@H]1CO2 | · | · | ? | – | – | –
COc1ccc2c3c([nH]c2c1)[C@@H](CO)N(C(=O)C1CCCC1)CC31CN(Cc2cccc(F)c2)C1 | · | – | – | – | – | ·
CCOC(=O)N1CCC(NC(=O)c2cc(S(=O)(=O)N3CCc4ccccc43)cn2C)CC1 | – | – | · | – | · | ·
COCC(=O)Nc1ccc2c(c1)OC[C@@H](C)N(Cc1cc(F)ccc1F)C[C@H](C)[C@@H](OC)CN(C)C2=O | · | – | – | – | – | –
CCOC(=O)c1cc2c(=O)n3ccccc3nc2n(C(C)C)c1=NC(=O)c1ccco1 | + | · | – | – | – | –
CO[C@H]1CN(C)C(=O)c2cc(NC(=O)C3CC3)ccc2OC[C@H](C)N(C(=O)c2ccccn2)C[C@@H]1C | · | – | · | – | – | ·
Cn1c(C(=O)N2CCOCC2)cc2c(=O)n3ccccc3nc21 | – | · | – | – | – | 57
Cc1cc(C(=O)NNC(=O)Nc2ccc(Cl)cc2)no1 | – | – | – | · | · | ·
O=C(CC1CC1)Nc1ccc2c(c1)[C@@H]1C[C@@H](CC(=O)NC3CCCC3)O[C@@H](CO)[C@@H]1O2 | · | – | – | – | – | –
Cc1cccc(C(C)C)c1NC(=O)COC(=O)c1cccc(S(=O)(=O)N2CCc3ccccc3C2)c1 | – | · | · | 121 | · | ·
COc1ccc(C#Cc2ccc([C@H]3[C@@H](CO)N4CCCCN(C(=O)c5ccncc5)C[C@H]34)cc2)cc1 | · | – | 47 | – | – | –
CSc1ccc(CN2C(=O)C(C)Sc3ccc(C(C)=O)cc32)cc1 (stereo unspecified) | – | – | – | · | – | –
SMILES | CaV13 FRET inh | PGC1a acetyl inh | DENV2 CPE rescue | INS-1E GSIS act | rRNA inh HTS | ERAP1 inh
CNC[C@H]1OCCCC[C@H](C)Oc2ccc(NS(=O)(=O)c3ccc(Cl)cc3)cc2C(=O)N([C@H](C)CO)C[C@@H]1C | · | · | · | – | – | ·
O=C(Nc1ccccc1Cl)C1CCCN(c2ncnc3c2nc2n3CCCCC2)C1 (stereo unspecified) | – | – | – | – | -30 | –
CC1=Nc2ccccc2N=C(NC(=O)CSC(=S)N2CCN(C)CC2)C1c1ccccc1 (stereo unspecified) | – | – | – | – | – | ·
C[C@@H]1CCCCO[C@@H](CN(C)S(=O)(=O)c2cn(C)cn2)[C@H](C)CN([C@H](C)CO)C(=O)c2cc(NC(=O)c3ccccc3)ccc2O1 | · | – | – | – | – | –
COc1cc([N+](=O)[O-])cc(/C=N/NC(=O)C(O)(c2ccccc2)c2ccccc2)c1O | – | – | – | – | – | –
COc1ccc(-n2cc(-c3ccc(OC(F)F)cc3)[n+]3c2CCCCC3)cc1 | – | · | · | – | – | –
CO[C@@H]1CN(C)C(=O)c2ccc(NC(=O)c3cc(C)on3)cc2OC[C@H](C)N(C(=O)C2CC2)C[C@H]1C | · | · | 32.4 | – | – | –
Cc1ccccc1S(=O)(=O)N1C[C@@H](O)COC[C@H]2O[C@@H](CC(=O)N3CCC(Cc4ccccc4)CC3)CC[C@@H]21 | · | – | – | – | – | –
Cn1cc(CC(=O)Nc2ccc(Nc3cccnc3)cc2)c2ccccc21 | · | · | 54 | – | – | –
COC(=O)[C@]12C[C@H](CC(=O)N3CCC(c4ccccc4)CC3)C(=O)N(Cc3ccccc3)C1=C[C@H](C1CCCC1)O[C@@H]2C | – | · | 45.4 | · | – | –
C[C@H](CO)N1C[C@H](C)[C@H](CN(C)Cc2ccc(C(=O)O)cc2)Oc2ccc(NS(=O)(=O)c3cn(C)cn3)cc2C1=O | · | – | 41 | – | – | –
COc1ccccc1NC(=O)C1CCCN(c2ncnc3c2nc2n3CCCCC2)C1 (stereo unspecified) | – | – | – | – | -33 | –
CNC(=S)N/N=C/c1ccc(-c2ccc(Cl)c([N+](=O)[O-])c2)o1 | – | – | – | 46.4 | – | –
CCC(=O)Nc1ccc(NC(=O)c2oc3ccccc3c2C)cc1 | – | – | 40.0 | – | – | –
CCOC(=O)c1cc2c(=O)n3ccccc3nc2n(CCCOC)c1=NC(C)=O | – | – | · | · | · | ·
